Experimental data as given in the supplement of paper PMC4709259.
Counter-ions that a name gives are not always drawn. ± gives the standard deviation.

Legend:
[1] = tested on: Jurkat; experiment: mean cell size (FSC-A) relative to DMSO control (fraction of control); higher = larger cells; conditions: 48 h
In short: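 Jurkat cells seeded at 600 cells/µl were incubated 1 h, then exposed for 48h to the Enzo Screen-Well FDA Approved Drug Library v2.0 at 25µM in 0.9% (v/v) final DMSO. Drugs that cut counts below 20% of controls were diluted 10-fold and retested, down to 25nM. Cell count and mean cell size (forward scatter area) were read on an Accuri C6 flow cytometer, relative to solvent-only controls. Plates held 6-12 controls; values are means of 3 biological replicates.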

[2] = tested on: Jurkat; experiment: cell count relative to DMSO control (fraction of control); higher = more cells (less growth inhibition); conditions: 48 h

Row | Structure (SMILES) | mean cell size [1] | cell count [2]
1 | CN(C)CCCC1(c2ccc(F)cc2)OCc2cc(C#N)ccc21 (stereo unspecified) [Citalopram·HBr] (concentration: 25 µM) | 0.951 ± 0.031 | 1.15 ± 0.039
2 | COc1ccc(CCN(C)CCCC(C#N)(c2ccc(OC)c(OC)c2)C(C)C)cc1OC (stereo unspecified) [Verapamil·HCl] (concentration: 25 µM) | 0.939 ± 0.025 | 0.756 ± 0.042
3 | CC(CCc1ccc(O)cc1)NCCc1ccc(O)c(O)c1 (stereo unspecified) [Dobutamine·HCl] (concentration: 25 µM) | 0.952 ± 0.042 | 0.464 ± 0.13
4 | O=C(O)Cc1ccccc1Nc1c(Cl)cccc1Cl [Diclofenac·Na Salt] (concentration: 25 µM) | 0.978 ± 0.039 | 0.725 ± 0.073
5 | CCOC(=O)[C@H](CCc1ccccc1)N[C@@H](C)C(=O)N1Cc2cc(OC)c(OC)cc2C[C@H]1C(=O)O [Moexipril·HCl] (concentration: 25 µM) | 0.9426 ± 0.0064 | 0.587 ± 0.074
6 | Nc1ccc(S(=O)(=O)c2ccc(N)cc2)cc1 [Dapsone] (concentration: 25 µM) | 0.9573 ± 0.0072 | 0.976 ± 0.1
7 | CCC(=O)OC(OP(=O)(CCCCc1ccccc1)CC(=O)N1C[C@H](C2CCCCC2)C[C@H]1C(=O)O)C(C)C (stereo partly specified) [Fosinopril·Na] (concentration: 25 µM) | 0.974 ± 0.054 | 0.562 ± 0.12
8 | Cc1nnc(SCC2=C(C(=O)O)N3C(=O)[C@@H](NC(=O)Cn4cnnn4)[C@H]3SC2)s1 [Cefazolin·Na] (concentration: 25 µM) | 0.964 ± 0.048 | 0.768 ± 0.013
9 | Nc1ccn([C@@H]2O[C@H](CO)[C@@H](O)[C@@H]2O)c(=O)n1 [Cytarabine] (concentration: 25 nM) | 1.18 ± 0.05 | 0.297 ± 0.088
10 | Cc1cccc(Nc2ccccc2C(=O)O)c1C [Mefenamic Acid] (concentration: 25 µM) | 0.938 ± 0.025 | 0.655 ± 0.14
11 | N=C(N)c1ccc(OCCCCCOc2ccc(C(=N)N)cc2)cc1 [Pentamidine Isethionate] (concentration: 25 µM) | 0.878 ± 0.021 | 0.601 ± 0.055
12 | CN(C)CC[C@@H](c1ccc(Cl)cc1)c1ccccn1 [Dexchlorpheniramine Maleate] (concentration: 25 µM) | 0.964 ± 0.033 | 0.526 ± 0.17
13 | CNC(=C[N+](=O)[O-])NCCSCc1ccc(CN(C)C)o1 [Ranitidine·HCl] (concentration: 25 µM) | 1 ± 0.049 | 0.895 ± 0.11
14 | CC(C)(C(=O)O)c1ccc(C(O)CCCN2CCC(C(O)(c3ccccc3)c3ccccc3)CC2)cc1 (stereo unspecified) [Fexofenadine·HCl] (concentration: 25 µM) | 0.996 ± 0.041 | 0.725 ± 0.024
15 | Nc1cc(-c2ccncc2)c[nH]c1=O [Amrinone] (concentration: 25 µM) | 0.965 ± 0.031 | 0.256 ± 0.064
16 | CC(C)C[C@H](NC(=O)[C@@H](COC(C)(C)C)NC(=O)[C@H](Cc1ccc(O)cc1)NC(=O)[C@H](CO)NC(=O)[C@H](Cc1c[nH]c2ccccc12)NC(=O)[C@H](Cc1cnc[nH]1)NC(=O)[C@@H]1CCC(=O)N1)C(=O)N[C@@H](CCCNC(=N)N)C(=O)N1CCC[C@H]1C(=O)NNC(N)=O [Goserelin Acetate] (concentration: 25 µM) | 0.953 ± 0.045 | 1.044 ± 0.003
17 | Nc1nc(=O)c2c([nH]1)NCC(CNc1ccc(C(=O)N[C@@H](CCC(=O)O)C(=O)O)cc1)N2C=O (stereo partly specified) [Leucovorin Calcium Pentahydrate] (concentration: 25 µM) | 0.933 ± 0.041 | 1.05 ± 0.035
18 | O=C(c1ccc(OCCN2CCCCC2)cc1)c1c(-c2ccc(O)cc2)sc2cc(O)ccc12 [Raloxifene·HCl] (concentration: 25 µM) | 0.891 ± 0.016 | 0.675 ± 0.044
19 | CC(C)(C)NCC(O)c1ccc(O)c(CO)c1 (stereo unspecified) [Salbutamol Hemisulfate] (concentration: 25 µM) | 1.01 ± 0.056 | 0.916 ± 0.11
20 | NCCCC(N)(C(=O)O)C(F)F (stereo unspecified) [Eflornithine·HCl] (concentration: 25 µM) | 0.958 ± 0.019 | 0.985 ± 0.073
21 | CCC(C)(C)C(=O)O[C@H]1C[C@@H](C)C=C2C=C[C@H](C)[C@H](CC[C@@H]3C[C@@H](O)CC(=O)O3)[C@H]21 [Simvastatin] (concentration: 25 µM) | 1.05 ± 0.054 | 0.698 ± 0.029
22 | O=C(O)CCCc1ccccc1 [Sodium Phenylbutyrate] (concentration: 25 µM) | 0.936 ± 0.024 | 1.05 ± 0.12
23 | OC(CCN1CCCCC1)(c1ccccc1)C1CCCCC1 (stereo unspecified) [Trihexyphenidyl·HCl] (concentration: 25 µM) | 1.04 ± 0.031 | 1.05 ± 0.066
